DENV2 CPE rescue = protects cells from dengue virus 2 cytopathic effect | CPE inhibition, % at 9.99 µM | AID 651640 | actives 1.7% (n = 350,000) | DENV2-infected cells, cytopathic effect rescue, plate reader; in the data active = CPE inhibition above about 20%, passing the limit was not always enough; tested in BHK-21 cells;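 also: 0% = median of neutral control wells and 100% = median of positive control wells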
FGF22 binding = FGF22 (human) thermal shift binding; Q9HCT0; actives 1.5% (n = 340,000); recombinant FGF22 thermal shift, SYPRO orange fluorescence; percent of sucrose octasulfate shift, DMSO zero; activity (Tm shift, normalised), % at 9.99 µM;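 active = mean Tm shift, scaled 0 neutral to 100 positive control, at about 1.3% or above, every replicate too, limit read from the data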
ERAP1 HTS inh = inhibitors of human ERAP1 aminopeptidase | Q9NZ08 | recombinant ERAP1, Leu-AMC fluorescence, 60 min | inhibition, % at 10.7 µM | actives 0.15% (n = 340,000) | AID 652197;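 active = mean replicate inhibition of at least 30%, or all replicates individually reaching that 30% level; inactive = mean below 30% and not every replicate reaching it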;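 also: 0% = neutral control wells and 100% = L-leucinethiol positive control wells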
Target sequence (Q9NZ08 whole entry, looked up): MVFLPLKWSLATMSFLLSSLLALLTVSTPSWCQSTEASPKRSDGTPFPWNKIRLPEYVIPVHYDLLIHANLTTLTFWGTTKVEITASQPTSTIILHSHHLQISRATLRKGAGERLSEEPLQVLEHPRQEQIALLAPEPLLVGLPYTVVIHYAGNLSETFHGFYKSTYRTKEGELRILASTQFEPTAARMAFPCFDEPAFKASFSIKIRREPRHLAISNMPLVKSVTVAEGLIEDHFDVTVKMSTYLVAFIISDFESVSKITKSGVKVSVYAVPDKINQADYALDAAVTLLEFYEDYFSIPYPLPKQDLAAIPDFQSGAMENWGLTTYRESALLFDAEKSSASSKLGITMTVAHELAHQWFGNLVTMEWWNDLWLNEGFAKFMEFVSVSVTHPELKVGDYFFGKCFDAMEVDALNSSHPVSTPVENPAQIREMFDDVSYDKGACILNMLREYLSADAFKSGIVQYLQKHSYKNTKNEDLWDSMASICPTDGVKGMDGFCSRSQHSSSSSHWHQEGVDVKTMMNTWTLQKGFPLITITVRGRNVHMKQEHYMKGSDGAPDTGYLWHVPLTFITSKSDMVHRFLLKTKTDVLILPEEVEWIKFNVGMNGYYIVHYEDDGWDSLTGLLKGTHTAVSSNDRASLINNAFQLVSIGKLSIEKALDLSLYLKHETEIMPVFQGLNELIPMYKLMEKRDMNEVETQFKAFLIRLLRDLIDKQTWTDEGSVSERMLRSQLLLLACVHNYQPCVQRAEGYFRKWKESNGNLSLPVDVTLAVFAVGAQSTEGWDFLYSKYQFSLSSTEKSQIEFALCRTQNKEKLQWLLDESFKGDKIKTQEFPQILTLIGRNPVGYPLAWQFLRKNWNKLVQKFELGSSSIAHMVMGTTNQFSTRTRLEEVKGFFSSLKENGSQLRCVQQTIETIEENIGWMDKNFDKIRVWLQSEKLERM
RAD52 anneal inh = inhibitors of human RAD52 DNA annealing; recombinant RAD52 DNA annealing, FRET fluorescence; P43351; actives 0.46% (n = 360,000); inhibition, % at 18.7 µM;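 active = every replicate showing at least 50% inhibition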
AF4-AF9 inh = inhibitors of human MLL-AF4/AF9 interaction; P42568; AlphaScreen, biotin-AF4 peptide binding to FLAG-AF9; inhibition, % at 10 µM; actives 0.47% (n = 350,000); AID 651704;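 active = every replicate reaching a set inhibition limit, whatever the replicate mean, cut at about 25% in these data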;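 also: 0% = plate neutral control median and 100% = total signal loss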
* = called active by the depositor; ! = not confirmed by another sample. Rows were chosen to be rich in hits. Some 4% of all compounds tested hit in one or more screens of this group.

How did O=C(Nc1cccc(O)c1)c1cnn2cccnc12 do in these assays?
DENV2 CPE rescue: 6; FGF22 binding: 0; ERAP1 HTS inh: 1; RAD52 anneal inh: -21; AF4-AF9 inh: 1

How did CO[C@@H]1CN(C)C(=O)c2ccc(NS(=O)(=O)c3cccc(F)c3)cc2OC[C@H](C)N(Cc2cc(F)ccc2F)C[C@@H]1C do in these assays?
DENV2 CPE rescue: 28*; FGF22 binding: 0; ERAP1 HTS inh: -1; RAD52 anneal inh: 0; AF4-AF9 inh: -2

Results for Cc1cc(C)n(-c2nnc(Cl)c3ccccc23)n1 ?
DENV2 CPE rescue: 23*; FGF22 binding: 0; ERAP1 HTS inh: -3; RAD52 anneal inh: 2; AF4-AF9 inh: 0

How did Cc1nn(C)c2c1NC(=O)CS2 do in these assays?
DENV2 CPE rescue: -13; FGF22 binding: 43*; ERAP1 HTS inh: 2; RAD52 anneal inh: -7; AF4-AF9 inh: 1

What do the screens show for `CC(=O)NC(CC(=O)O)c1ccccc1` (centres undefined)?
DENV2 CPE rescue: -3; FGF22 binding: 0; ERAP1 HTS inh: -1; RAD52 anneal inh: -8; AF4-AF9 inh: 3

How did O=C(O)Cn1c2c(c3ccccc31)CSc1ccc(Cl)cc1-2 do in these assays?
DENV2 CPE rescue: -3; FGF22 binding: 1.9*; ERAP1 HTS inh: 9; RAD52 anneal inh: -25; AF4-AF9 inh: 2

Results for Cc1ccccc1-c1nc2c(s1)CCc1onc(-c3ccc(Cl)cc3)c1-2 ?
DENV2 CPE rescue: 105*; FGF22 binding: 0; ERAP1 HTS inh: -2; RAD52 anneal inh: -10; AF4-AF9 inh: 2

What do the screens show for `CN(C)C(=O)C[C@@H]1CC[C@@H]2[C@H](COC[C@@H](O)CN2C(=O)c2ccncc2)O1`?
DENV2 CPE rescue: -3; FGF22 binding: 0

How did O=C(C[C@H]1C[C@H]2c3cc(NC(=O)CC4CC4)ccc3O[C@H]2[C@@H](CO)O1)NCc1cccnc1 do in these assays?
DENV2 CPE rescue: -5; FGF22 binding: 0; ERAP1 HTS inh: -3; RAD52 anneal inh: 2; AF4-AF9 inh: 0

How did COc1ccccc1-c1c(C)nn2c(-c3ccccc3)cc(C)nc12 do in these assays?
DENV2 CPE rescue: 5; FGF22 binding: 0; ERAP1 HTS inh: 2; RAD52 anneal inh: -8; AF4-AF9 inh: 27*

What do the screens show for `CC1=CCC[C@@H]2[C@@](C)(CC/C(C)=C/C(=O)O)[C@H](C)CC[C@@]12C`?
DENV2 CPE rescue: 25*; FGF22 binding: -1; ERAP1 HTS inh: 4; RAD52 anneal inh: -8; AF4-AF9 inh: 1

What do the screens show for `C[C@@H]1CN([C@@H](C)CO)C(=O)Cc2cc(NC(=O)CCCCCC(=O)Nc3ccccc3N)ccc2O[C@H]1CN(C)Cc1ccc(-c2ccccc2)cc1`?
DENV2 CPE rescue: 25*; FGF22 binding: 0; ERAP1 HTS inh: 0; RAD52 anneal inh: -21; AF4-AF9 inh: 0

What do the screens show for `C[C@H]1CN([C@@H](C)CO)S(=O)(=O)c2ccc(C3=CCCC3)cc2O[C@@H]1CN(C)C(=O)Nc1ccc2c(c1)OCO2`?
DENV2 CPE rescue: 6; FGF22 binding: -1; ERAP1 HTS inh: -8; RAD52 anneal inh: -10; AF4-AF9 inh: 5

Results for COc1ccc(CN(C)C[C@@H]2Oc3ccc(NS(=O)(=O)c4cccs4)cc3C(=O)N([C@@H](C)CO)C[C@H]2C)cc1 ?
DENV2 CPE rescue: 32*; FGF22 binding: 0; ERAP1 HTS inh: 3; RAD52 anneal inh: 12; AF4-AF9 inh: -19

Results for CCN(CC)CCCN1C(=O)CSC1c1ccc([N+](=O)[O-])cc1 (centres undefined) ?
DENV2 CPE rescue: -5; FGF22 binding: 43*; ERAP1 HTS inh: 0; RAD52 anneal inh: -8; AF4-AF9 inh: -11

What do the screens show for `Cc1ccccc1Oc1ccc(NC(=O)C2CC=CCC2C(=O)O)cc1` (centres undefined)?
DENV2 CPE rescue: -5; FGF22 binding: 0; ERAP1 HTS inh: -1; RAD52 anneal inh: -10; AF4-AF9 inh: -26

Results for CC=Cc1ccc2n(c1=O)C[C@@H]1[C@@H](CO)[C@H](C(=O)NC3CCCC3)N[C@H]21 (mixture of isomers) ?
DENV2 CPE rescue: 7; ERAP1 HTS inh: 1; RAD52 anneal inh: -18; AF4-AF9 inh: 0

What do the screens show for `O=C1COc2ccc(S(=O)(=O)N3CCCCC3)cc2N1`?
DENV2 CPE rescue: -6; FGF22 binding: 0; ERAP1 HTS inh: -1; RAD52 anneal inh: -10; AF4-AF9 inh: -15

How did COc1ccccc1-c1nc2cc3ccccc3cc2nc1-c1ccccc1 do in these assays?
DENV2 CPE rescue: 3; FGF22 binding: 0; ERAP1 HTS inh: 0; RAD52 anneal inh: -13; AF4-AF9 inh: 26*

How did C[C@@H]1CN([C@@H](C)CO)C(=O)Cc2cc(NC(=O)Nc3ccc4c(c3)OCO4)ccc2O[C@H]1CN(C)C(=O)Nc1ccc(F)cc1 do in these assays?
DENV2 CPE rescue: 45*; FGF22 binding: 0

Results for CCOc1ccc2nc(N/C(N)=N/C(=S)Nc3ccc(C)c(C)c3)nc(C)c2c1 ?
DENV2 CPE rescue: 108*; FGF22 binding: 0; ERAP1 HTS inh: -5; RAD52 anneal inh: 33; AF4-AF9 inh: -7

What do the screens show for `COc1cccc(CN2CC3(CCN(CC4CC4)CC3)c3c([nH]c4cc(OC)ccc34)[C@H]2CO)c1`?
DENV2 CPE rescue: 1; FGF22 binding: 0; AF4-AF9 inh: 3

Results for CCOC(=O)N1CCN(C(=O)CSc2nnc(Cc3ccccc3)o2)CC1 ?
DENV2 CPE rescue: inconclusive; FGF22 binding: 43*; ERAP1 HTS inh: 0; RAD52 anneal inh: -5; AF4-AF9 inh: -1

How did COc1ccc(-n2cnc3cc(C(=O)NCCN4CCOCC4)ccc32)cc1 do in these assays?
DENV2 CPE rescue: 4; FGF22 binding: 44*; ERAP1 HTS inh: 1; RAD52 anneal inh: -8; AF4-AF9 inh: -1

How did CC(C)(C)OC(=O)C[C@H]1C/C=C\C[C@H](CC(=O)N[C@@H](CO)Cc2ccccc2)C(=O)N[C@H](C(C)(C)C)COC1=O do in these assays?
DENV2 CPE rescue: 63*; FGF22 binding: 0; ERAP1 HTS inh: -1; RAD52 anneal inh: 3; AF4-AF9 inh: -1

How did O=C(Cc1ccccc1)OC(COCc1ccccc1)C(=O)NCc1ccccc1 (centres undefined) do in these assays?
DENV2 CPE rescue: 0; FGF22 binding: 0; ERAP1 HTS inh: -3; RAD52 anneal inh: 8; AF4-AF9 inh: -6

How did CCCC(=O)Nc1ccc2c(c1)C(=O)N(C)C[C@@H](OC)[C@@H](C)CN(CCC(F)(F)F)[C@H](C)CO2 do in these assays?
DENV2 CPE rescue: -6; FGF22 binding: 0; ERAP1 HTS inh: -3; RAD52 anneal inh: -5; AF4-AF9 inh: 0

Results for C[C@@H]1CN([C@H](C)CO)C(=O)c2cc(NS(=O)(=O)c3ccc(Cl)cc3)ccc2O[C@@H](C)CCCCO[C@@H]1CN(C)C(=O)CCC(F)(F)F ?
DENV2 CPE rescue: -8; FGF22 binding: -1; ERAP1 HTS inh: 1; RAD52 anneal inh: 20; AF4-AF9 inh: -2

Screening data deposited in PubChem by Broad Institute.
